{
  "source": "the supplement of paper PMC8728848",
  "binders": {"B1": {"name": "Dectin-1 (Mus musculus), Q6QLQ4 (protein)", "chain": "GHNSGRNPEEKDNFLSRNKENHKPTESSLDEKVAPSKASQTTGGFSQPCLPNWIMHGKSCYLFSFSGNSWYGSKRHCSQLGAHLLKIDNSKEFEFIESQTSSHRINAFWIGLSRNQSEGPWFWEDGSAFFPNSFQVRNTAPQESLLHNCVWIHGSEVYNQICNTSSYSICEKEL"}},
  "assay_in_all_cases": "glycan array binding signal (z-score within array); higher = stronger binding",
  "conditions_in_all_cases": "glycan notation: IUPAC condensed, linker removed",
  "key": {"[1]": {"biological_target": "3dGal(b1-3)[Fuc(a1-4)]Glc", "summary_of_the_method": "(§1)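 Negative Z-scores can be read as non-binding. The Z-score is calculated within each array and then averaged across arrays of one protein sequence at different concentrations or buffers and across linkers. Arrays, 3228 in all, were curated from the Consortium for Functional Glycomics database and kept only where the protein sequence was available.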"}, "[2]": {"biological_target": "Ara(a1-5)Ara(a1-5)Ara(a1-5)Ara(a1-5)Ara(a1-5)Ara(a1-5)Ara", "summary_of_the_method": "as §1"}, "Fuc(a1-6)GlcNAc": {"biological_target": "Fuc(a1-6)GlcNAc", "summary_of_the_method": "as §1"}, "[3]": {"biological_target": "Gal(b1-3)GalNAc(b1-4)[Neu5Ac(a2-3)]Gal(b1-4)Glc", "summary_of_the_method": "as §1"}, "Gal(b1-3)GlcNAc": {"biological_target": "Gal(b1-3)GlcNAc", "summary_of_the_method": "as §1"}, "[4]": {"biological_target": "Gal(b1-3)GlcNAc(b1-3)[Fuc(a1-3)[Gal(b1-4)]GlcNAc(b1-6)]Gal(b1-4)]GlcNAc(b1-6)[Gal(b1-4)]GlcNAc(b1-3)]Gal(b1-4)Glc", "summary_of_the_method": "as §1"}, "Gal3S(b1-4)GlcNAc": {"biological_target": "Gal3S(b1-4)GlcNAc", "summary_of_the_method": "as §1"}, "Glc(a1-2)Glc(a1-2)Glc": {"biological_target": "Glc(a1-2)Glc(a1-2)Glc", "summary_of_the_method": "as §1"}, "Glc(a1-4)Glc(a1-6)Glc": {"biological_target": "Glc(a1-4)Glc(a1-6)Glc", "summary_of_the_method": "as §1"}, "Glc(a1-6)Glc(a1-6)Glc": {"biological_target": "Glc(a1-6)Glc(a1-6)Glc", "summary_of_the_method": "as §1"}, "[5]": {"biological_target": "Glc(b1-3)Glc(b1-3)Glc(b1-3)Glc(b1-3)Glc(b1-3)Glc(b1-3)Glc(b1-3)Glc(b1-3)Glc(b1-3)Glc(b1-3)Glc", "summary_of_the_method": "as §1"}, "[6]": {"biological_target": "Glc(b1-3)Glc(b1-3)Glc(b1-3)Glc(b1-3)Glc(b1-3)Glc(b1-3)Glc(b1-3)Glc(b1-3)Glc(b1-3)Glc(b1-3)Glc(b1-3)Glc", "summary_of_the_method": "as §1"}, "[7]": {"biological_target": "Glc(b1-3)Glc(b1-3)Glc(b1-3)Glc(b1-3)Glc(b1-3)Glc(b1-3)Glc(b1-3)Glc(b1-3)Glc(b1-3)Glc(b1-3)Glc(b1-3)Glc(b1-3)Glc", "summary_of_the_method": "as §1"}, "Glc(b1-3)Glc(b1-4)Glc": {"biological_target": "Glc(b1-3)Glc(b1-4)Glc", "summary_of_the_method": "as §1"}, "[8]": {"biological_target": "Glc(b1-3)Glc(b1-4)Glc(b1-4)Glc", "summary_of_the_method": "as §1"}, "[9]": {"biological_target": "Glc(b1-4)Glc(b1-4)Glc(b1-4)Glc(b1-4)Glc(b1-4)Glc(b1-4)Glc(b1-4)Glc(b1-4)Glc(b1-4)Glc(b1-4)Glc", "summary_of_the_method": "as §1"}, "GlcA(b1-3)Gal": {"biological_target": "GlcA(b1-3)Gal", "summary_of_the_method": "as §1"}, "[10]": {"biological_target": "GlcA3S(b1-3)Gal(b1-4)GlcNAc(b1-3)Gal(b1-4)Glc", "summary_of_the_method": "as §1"}, "GlcNAc(b1-3)Gal(b1-4)Glc": {"biological_target": "GlcNAc(b1-3)Gal(b1-4)Glc", "summary_of_the_method": "as §1"}, "[11]": {"biological_target": "Man(a1-2)Man(a1-2)Man(a1-3)[Man(a1-2)Man(a1-6)[Man(a1-3)]Man(a1-6)]Man(b1-4)GlcNAc(b1-4)GlcNAc", "summary_of_the_method": "as §1"}, "[12]": {"biological_target": "Man(b1-4)Man(b1-4)Man(b1-4)Man(b1-4)Man", "summary_of_the_method": "as §1"}, "[13]": {"biological_target": "Neu(a2-3)Gal(b1-4)[Fuc(a1-3)]GlcNAc(b1-3)Gal(b1-4)Glc", "summary_of_the_method": "as §1"}, "[14]": {"biological_target": "Neu5Ac(a2-3)Gal(b1-3)GalNAc(b1-4)[Neu5Ac(a2-3)]Gal(b1-4)Glc", "summary_of_the_method": "as §1"}, "[15]": {"biological_target": "Neu5Ac(a2-3)Gal(b1-3)GlcNAc(b1-3)Gal(b1-4)Glc", "summary_of_the_method": "as §1"}, "[16]": {"biological_target": "Neu5Ac(a2-3)Gal(b1-3)[Neu5Ac(a2-6)]GalNAc", "summary_of_the_method": "as §1"}, "[17]": {"biological_target": "Neu5Ac(a2-3)Gal(b1-4)GlcNAc6S(b1-3)Gal6S(b1-3)GlcNAc6S", "summary_of_the_method": "as §1"}, "[18]": {"biological_target": "Neu5Ac(a2-3)Gal(b1-4)[Fuc(a1-3)]GlcNAc(b1-3)Gal", "summary_of_the_method": "as §1"}, "[19]": {"biological_target": "Neu5Ac(a2-6)Gal(b1-4)GlcNAc(b1-2)Man(a1-3)[Neu5Ac(a2-6)Gal(b1-4)GlcNAc(b1-2)Man(a1-6)]Man(b1-4)GlcNAc(b1-4)GlcNAc", "summary_of_the_method": "as §1"}, "[20]": {"biological_target": "Neu5Ac(a2-6)Gal(b1-4)GlcNAc(b1-3)[Neu5Ac(a2-6)Gal(b1-4)GlcNAc(b1-6)]Gal(b1-4)Glc", "summary_of_the_method": "as §1"}},
  "note": "This excerpt belongs to a sample that is enriched for the strongest signals.",
  "data": [
    {"binder": "B1", "values": [
      {"measurement": "glycan array binding signal (z-score)", "setting": "[1]", "value": 0.092},
      {"measurement": "glycan array binding signal (z-score)", "setting": "[2]", "value": -0.064},
      {"measurement": "glycan array binding signal (z-score)", "setting": "Fuc(a1-6)GlcNAc", "value": -0.091},
      {"measurement": "glycan array binding signal (z-score)", "setting": "[3]", "value": -0.091},
      {"measurement": "glycan array binding signal (z-score)", "setting": "Gal(b1-3)GlcNAc", "value": -0.088},
      {"measurement": "glycan array binding signal (z-score)", "setting": "[4]", "value": 0.102},
      {"measurement": "glycan array binding signal (z-score)", "setting": "Gal3S(b1-4)GlcNAc", "value": -0.071},
      {"measurement": "glycan array binding signal (z-score)", "setting": "Glc(a1-2)Glc(a1-2)Glc", "value": -0.135},
      {"measurement": "glycan array binding signal (z-score)", "setting": "Glc(a1-4)Glc(a1-6)Glc", "value": 0.413},
      {"measurement": "glycan array binding signal (z-score)", "setting": "Glc(a1-6)Glc(a1-6)Glc", "value": -0.113},
      {"measurement": "glycan array binding signal (z-score)", "setting": "[5]", "value": 1.33},
      {"measurement": "glycan array binding signal (z-score)", "setting": "[6]", "value": 5.34},
      {"measurement": "glycan array binding signal (z-score)", "setting": "[7]", "value": 13.4},
      {"measurement": "glycan array binding signal (z-score)", "setting": "Glc(b1-3)Glc(b1-4)Glc", "value": -0.135},
      {"measurement": "glycan array binding signal (z-score)", "setting": "[8]", "value": -0.135},
      {"measurement": "glycan array binding signal (z-score)", "setting": "[9]", "value": 0.216},
      {"measurement": "glycan array binding signal (z-score)", "setting": "GlcA(b1-3)Gal", "value": -0.06},
      {"measurement": "glycan array binding signal (z-score)", "setting": "[10]", "value": -0.078},
      {"measurement": "glycan array binding signal (z-score)", "setting": "GlcNAc(b1-3)Gal(b1-4)Glc", "value": -0.029},
      {"measurement": "glycan array binding signal (z-score)", "setting": "[11]", "value": -0.004},
      {"measurement": "glycan array binding signal (z-score)", "setting": "[12]", "value": -0.113},
      {"measurement": "glycan array binding signal (z-score)", "setting": "[13]", "value": -0.091},
      {"measurement": "glycan array binding signal (z-score)", "setting": "[14]", "value": -0.039},
      {"measurement": "glycan array binding signal (z-score)", "setting": "[15]", "value": -0.091},
      {"measurement": "glycan array binding signal (z-score)", "setting": "[16]", "value": -0.069},
      {"measurement": "glycan array binding signal (z-score)", "setting": "[17]", "value": -0.054},
      {"measurement": "glycan array binding signal (z-score)", "setting": "[18]", "value": -0.091},
      {"measurement": "glycan array binding signal (z-score)", "setting": "[19]", "value": -0.091},
      {"measurement": "glycan array binding signal (z-score)", "setting": "[20]", "value": -0.091}
    ]}
  ]
}
